From PubChem BioAssay (NCI)
This is part of a sample that, as a whole, favours compounds with a hit. Of some 83,000 tested, about 20% had one in any assay.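 In brief: 96-well plates, 48 h treatment, single concentration, percent growth endpoint.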 Calls of active or inactive are those of the source. Rule for the calls: active = growth percent below 10; inactive = the rest.

Columns and labels:
Assay in all cases: NCI-60 one-dose screen, 48 h (100 = growth as untreated, 0 = no growth, -100 = all killed)
Conditions in all cases: 10 µM unless noted
T-47D breast = system: T-47D breast
BT-549 breast = system: BT-549 breast
SW-620 colon = system: SW-620 colon
MCF7 breast = system: MCF7 breast
HCT-116 colon = system: HCT-116 colon
HCC-2998 colon = system: HCC-2998 colon
KM12 colon = system: KM12 colon
MDA-MB-435 melanoma = system: MDA-MB-435 melanoma

Measured: growth

COc1ccc(-c2cc(-c3c(C)oc4cc5occc5c(OC)c4c3=O)nc(N)c2C#N)cc1OC
inactive: T-47D breast 41.2% | BT-549 breast 70.8% | SW-620 colon 57.5% | MCF7 breast 24.8% | HCT-116 colon 53.7% | HCC-2998 colon 98% | KM12 colon 59.6%

N=c1c(S(=O)(=O)c2ccccc2)cc2c(=O)n3ccccc3nc2n1C1CCCC1
inactive: T-47D breast 79.8% | BT-549 breast 89.3% | SW-620 colon 99.3% | MCF7 breast 93.8% | HCT-116 colon 91.5% | HCC-2998 colon 103% | KM12 colon 98.5%

CN(C)c1ccc(C(=O)c2ccc(N(C)C)c(N)c2)cc1N
inactive: T-47D breast 21.9% | BT-549 breast 31.9% | SW-620 colon 10.2% | MCF7 breast 15% | HCT-116 colon 23.6% | HCC-2998 colon 86.1% | KM12 colon 17.7%

N=C(N)N=Nc1ccc(O)cc1
inactive: T-47D breast 98.8% [100 µM] | BT-549 breast 19.3% [100 µM] | SW-620 colon 58.9% [100 µM] | HCC-2998 colon 54.6% [100 µM] | KM12 colon 89.7% [100 µM]
active: MCF7 breast 9.71% [100 µM]

COc1ccc(/C=C/C(=O)NCC(C)O)cc1 (stereo not given)
inactive: T-47D breast 97.2% | MDA-MB-435 melanoma 104% | SW-620 colon 101% | MCF7 breast 94.9% | HCT-116 colon 91.3% | HCC-2998 colon 100% | KM12 colon 99.9%

C=C(C)[C@@H]1CC[C@]2(C)[C@H](CC=C3[C@@H]4CC(C)(C)CC[C@]4(C(=O)OC)CC[C@]32C)[C@@]1(C)CC/C(N)=N/O
inactive: BT-549 breast 63.7% | SW-620 colon 67.6% | HCT-116 colon 18.5% | KM12 colon 61%
active: T-47D breast 6.99% | MCF7 breast 3.92% | HCC-2998 colon -53%

C=C(C)[C@@H]1CC[C@]2(/C=N/Nc3ccncc3)CC[C@]3(C)[C@H](CC[C@@H]4[C@@]5(C)CCCNC(C)(C)[C@@H]5CC[C@]43C)[C@@H]12
inactive: T-47D breast 64.5% | BT-549 breast 77.2% | MCF7 breast 63.2% | HCT-116 colon 43.8% | HCC-2998 colon 71.3% | KM12 colon 82.1%

COc1ccc(CCN2C(=O)C(C)(C)SC2=S)cc1OC
inactive: T-47D breast 104% | BT-549 breast 105% | SW-620 colon 103% | MCF7 breast 98.5% | HCT-116 colon 97.6% | HCC-2998 colon 106% | KM12 colon 101%

Cc1cc(N(CCNc2ccnc3cc(Cl)ccc23)Cc2ccco2)nc(Cl)n1
inactive: HCC-2998 colon 62.2% | KM12 colon 26.5%
active: T-47D breast -69.1% | BT-549 breast -78% | SW-620 colon -35.6% | MCF7 breast -29.7% | HCT-116 colon -96.8%

N#CC1=C(N)Oc2c(c(N)nn2-c2ccccc2)C1c1ccc(Cl)cc1 (stereo not given)
inactive: T-47D breast 86.7% | BT-549 breast 81.5% | SW-620 colon 98.1% | MCF7 breast 98.7% | HCT-116 colon 96.2% | HCC-2998 colon 113% | KM12 colon 104%

CC(CNc1nc(Nc2ccc(Cl)c(Cl)c2)nc(C(Cl)(Cl)Cl)n1)N(C)C (stereo not given)
active: SW-620 colon -74.8% | MCF7 breast -64.8% | HCT-116 colon -88.7% | HCC-2998 colon -79.4% | KM12 colon -88.4%
inactive: T-47D breast 20.4% | BT-549 breast 45.6%

COC(=O)[C@]12CC[C@@H](C)[C@H](C)[C@@H]1C1=CC[C@@H]3[C@@](C)(CC#N)C4=C(C[C@@]3(C)[C@]1(C)CC2)OC[C@]4(C)C=O
active: T-47D breast -9.08% | BT-549 breast -15.2% | SW-620 colon 0.614% | MCF7 breast -10.2% | HCT-116 colon 3.7% | HCC-2998 colon -45.3% | KM12 colon 4.23%

CN1CCN(c2nc(-c3cccc4ccccc34)nc3sc4c(c23)CCCCCC4)CC1
inactive: T-47D breast 67.2% | MDA-MB-435 melanoma 93.3% | SW-620 colon 83.8% | MCF7 breast 68.2% | HCT-116 colon 67.9% | HCC-2998 colon 95.8% | KM12 colon 98.8%

COc1cc2nc(Cl)nc(Nc3cccc(C(=O)/C=C/c4ccc(F)cc4)c3)c2cc1OC
active: SW-620 colon 2.24%
inactive: T-47D breast 67.6% | BT-549 breast 61.4% | MCF7 breast 23.8% | HCC-2998 colon 49.9% | KM12 colon 28.4%

COC(=O)[C@]12CC[C@@H](C)[C@H](C)[C@@H]1C1=CC[C@@H]3[C@@]4(C)C[C@@H](O)OC[C@](C)(C=O)C4C(=O)C[C@@]3(C)[C@]1(C)CC2 (stereo not given in full)
active: T-47D breast -4.48% | MDA-MB-435 melanoma 2.15% | MCF7 breast 6.16% | HCT-116 colon -44.4% | HCC-2998 colon 6.06% | KM12 colon 6.15%
inactive: SW-620 colon 17%

O=S(=O)(NCCCNc1cc(-c2cn(-c3ccccc3)nc2-c2cccc(O)c2)ccn1)c1ccc(F)cc1
active: HCC-2998 colon -34.8%
inactive: T-47D breast 14.8% | BT-549 breast 40.6% | SW-620 colon 30.1% | MCF7 breast 27.2% | HCT-116 colon 23% | KM12 colon 24.2%

Cc1nn(-c2ccc(Cl)cc2)c(=O)n1CCn1cnc2ccccc21
inactive: T-47D breast 90.8% | BT-549 breast 97.5% | MCF7 breast 95.5% | HCT-116 colon 97.5% | HCC-2998 colon 104% | KM12 colon 121%

CCN1CCN(C(=O)[C@@]2(C)CC[C@]3(C)CC[C@]4(C)C(=CC(=O)[C@@H]5[C@@]6(C)CC[C@H](OC7C[C@@H](O)[C@@H](O)C(C)O7)C(C)(C)[C@@H]6CC[C@]54C)[C@@H]3C2)CC1 (stereo not given in full)
inactive: T-47D breast 82.6% | MDA-MB-435 melanoma 20.4% | SW-620 colon 36.7% | MCF7 breast 24.5% | HCC-2998 colon 37.7% | KM12 colon 30.8%
active: HCT-116 colon 1.7%

COC(=O)[C@]12CC[C@@H](C)[C@H](C)[C@@H]1C1=CC[C@@H]3[C@@]4(C)C[C@@H](OC(C)=O)[C@H](OC(C)=O)[C@@](C)(COC(C)=O)[C@@H]4[C@H](O)C[C@@]3(C)[C@]1(C)CC2
active: T-47D breast -13.6% | BT-549 breast 0.787% | MCF7 breast 5.21% | HCT-116 colon 9.38% | HCC-2998 colon 5.84% | KM12 colon 8.42%
inactive: SW-620 colon 20.7%

c1ccc2[nH]c(-c3ccc(Nc4nc(N5CCCCC5)nc(N5CCOCC5)n4)cc3)nc2c1
active: SW-620 colon 5.3% | MCF7 breast 3.49% | HCT-116 colon 9.65% | HCC-2998 colon -1.07%
inactive: T-47D breast 23.4% | BT-549 breast 23.1% | KM12 colon 14.3%

O=C(O)c1cccc2c1-c1ccc(Cl)cc1C2
inactive: T-47D breast 97.9% | BT-549 breast 113% | SW-620 colon 111% | MCF7 breast 104% | HCT-116 colon 107% | HCC-2998 colon 106% | KM12 colon 108%

COc1ccc(NC(=O)c2ccoc2COc2ccccc2)cc1
inactive: T-47D breast 95.1% | BT-549 breast 92% | SW-620 colon 97.9% | MCF7 breast 88.6% | HCT-116 colon 87.4% | HCC-2998 colon 93% | KM12 colon 93.9%

CC1c2ccccc2N(S(=O)(=O)c2ccccc2)C1C (stereo not given)
inactive: T-47D breast 102% | SW-620 colon 72.7% | MCF7 breast 78.5% | HCT-116 colon 86.2% | HCC-2998 colon 101% | KM12 colon 60%
active: MDA-MB-435 melanoma 6.95%

CC[C@H](CC[C@@H](C)[C@H]1CC[C@H]2[C@@H]3/C(=C/c4cccnc4)C(=O)C4=CC(=O)CC[C@]4(C)[C@H]3CC[C@]12C)C(C)C
inactive: T-47D breast 47.7% | BT-549 breast 91.3% | MCF7 breast 51% | HCT-116 colon 61.9% | HCC-2998 colon 98.8% | KM12 colon 97.1%

Cc1cccc2c1NC(=O)[C@@]21[C@H](C(=O)c2ccccc2)[C@]2(C(=O)Nc3ccccc32)[C@H]2CCCN21
inactive: T-47D breast 32.6% [100 µM] | BT-549 breast 10.4% [100 µM] | SW-620 colon 11.7% [100 µM] | HCC-2998 colon 19.7% [100 µM] | KM12 colon 40.3% [100 µM]
active: MCF7 breast -4.76% [100 µM] | HCT-116 colon -36.1% [100 µM]
